Among the test systems are DU-145 prostate; K-562 leukemia; MALME-3M melanoma; MDA-MB-231 breast; RXF 393 renal; SF-268 CNS; SF-295 CNS; SF-539 CNS; UACC-257 melanoma; M14 melanoma; HCT-15 colon; HT29 colon; SNB-75 CNS; SNB-19 CNS; U251 CNS; SK-MEL-5 melanoma; UACC-62 melanoma; LOX IMVI melanoma; SK-MEL-28 melanoma; PC-3 prostate.
Common to all, as to experiment: NCI-60 one-dose screen, 48 h (100 = growth as untreated, 0 = no growth, -100 = all killed)
Holding throughout (conditions): 10 µM unless noted

About 83,000 compounds went through this panel and 20% of them were active in at least one assay; those are over-represented in the sample as a whole.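 48-hour exposure, single concentration, 96-well plates; percent growth endpoint where 0 means no net growth. Active: below 10.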 A number with no mark means an inactive call. The source made the active and inactive calls.

In the case of `O=S(=O)(Nc1cc(Sc2cccc3cccnc23)c(O)c2ccccc12)c1ccccc1`, the growth was 15% with DU-145 prostate; -16.8% (active) in the assay on K-562 leukemia; 0.404% (active) in the assay with MALME-3M melanoma; 25.1% with MDA-MB-231 breast; 28.7% with RXF 393 renal; 8.28% (active) in the assay with SF-268 CNS. Moreover, the growth in the assay on SF-295 CNS is 21.7%; with SF-539 CNS, -9.98% (active); with UACC-257 melanoma, -9.38% (active); in the assay on M14 melanoma, -16.5% (active); in the assay on HCT-15 colon, 12.2%; in the assay on HT29 colon, -35.8% (active). For the same compound, the growth in the assay with SNB-75 CNS is 65.9%; with SNB-19 CNS, 43.4%; with U251 CNS it was 6.77% (active); with SK-MEL-5 melanoma it was -25.2% (active); in the assay on UACC-62 melanoma it was -40.1% (active); in the assay with LOX IMVI melanoma, -50.2% (active). In addition, the growth with SK-MEL-28 melanoma was 0.27% (active).

With `O=C1c2ccccc2C(=O)c2c1c(C(=O)NCc1ccccc1)c1ccccn21`, the growth with DU-145 prostate is 104%; in the assay with K-562 leukemia, 84.5%; in the assay with MALME-3M melanoma it was 108%; in the assay on MDA-MB-231 breast, 96.8%; in the assay on RXF 393 renal it was 104%; in the assay with SF-268 CNS, 104%. Besides, the growth in the assay with SF-295 CNS is 98.1%; in the assay with SF-539 CNS, 104%; in the assay with UACC-257 melanoma, 90.2%; with M14 melanoma, 105%; in the assay on HCT-15 colon, 114%; in the assay with HT29 colon it was 80.6%. Moreover, the growth in the assay on SNB-75 CNS is 94.9%; with SNB-19 CNS it was 93.9%; in the assay with U251 CNS, 93.6%; with SK-MEL-5 melanoma it was 99.6%; in the assay on UACC-62 melanoma, 92.2%; with LOX IMVI melanoma it was 103%. Moreover, the growth with SK-MEL-28 melanoma is 113%.

Take `CCOC(=O)c1cc(C(=O)c2cc(OC)c(OC)c(OC)c2)n2ccccc12`: the growth in the assay on DU-145 prostate is 24.9%; with K-562 leukemia it was 11.5%; with MALME-3M melanoma, 35.6%; with MDA-MB-231 breast, 37.9%; in the assay with RXF 393 renal, -0.358% (active); in the assay with SF-268 CNS, 55.7%. Moreover, the growth in the assay on SF-295 CNS was 21.3%; in the assay on SF-539 CNS, -6.66% (active); with UACC-257 melanoma, 50.1%; in the assay with M14 melanoma, -21.8% (active); in the assay on HCT-15 colon, 29%; in the assay with HT29 colon, 1.16% (active). Moreover, the growth was 32.9% with SNB-75 CNS; 43.4% with SNB-19 CNS; 21.6% with U251 CNS; 22.1% with PC-3 prostate; 37.7% with SK-MEL-5 melanoma; 47% with LOX IMVI melanoma. Besides, the growth in the assay on SK-MEL-28 melanoma was 72.3%.

With `O=C(c1c[nH]c2ccccc12)c1n[nH]c(=S)n1-c1cccc(Br)c1`, the growth was 103% in the assay with DU-145 prostate; 84.6% with K-562 leukemia; 95.4% in the assay with MALME-3M melanoma; 76.9% with MDA-MB-231 breast; 104% in the assay with RXF 393 renal; 95.4% in the assay on SF-268 CNS. Further, the growth was 102% with SF-295 CNS; 106% in the assay on SF-539 CNS; 97.4% with UACC-257 melanoma; 99.3% in the assay with M14 melanoma; 40.9% in the assay on HCT-15 colon; 96.2% in the assay with HT29 colon. The growth with SNB-75 CNS is 83.2%; in the assay with SNB-19 CNS, 93.8%; in the assay on U251 CNS it was 97.3%; with SK-MEL-5 melanoma, 28%; in the assay on UACC-62 melanoma it was 51.9%; in the assay on LOX IMVI melanoma, 93.2%. Further, the growth in the assay with SK-MEL-28 melanoma is 105%.

Take `N=c1c(S(=O)(=O)c2ccccc2)cc2c(=O)n3ccccc3nc2n1CC1CCCO1` (configuration not stated): the growth in the assay on DU-145 prostate is 110%; in the assay on K-562 leukemia, 113%; in the assay on MALME-3M melanoma it was 118%; in the assay on MDA-MB-231 breast, 97.9%; with RXF 393 renal, 113%; with SF-268 CNS it was 100%. Further, the growth is 112% with SF-295 CNS; 95.6% in the assay on SF-539 CNS; 109% with UACC-257 melanoma; 104% in the assay on M14 melanoma; 119% in the assay on HCT-15 colon; 120% in the assay on HT29 colon. Besides, the growth in the assay on SNB-75 CNS is 73.9%; with SNB-19 CNS, 103%; with U251 CNS, 108%; with PC-3 prostate, 95.3%; with SK-MEL-5 melanoma, 99.7%; with LOX IMVI melanoma it was 98.7%. Besides, the growth in the assay with SK-MEL-28 melanoma is 108%.

For the compound `CC1CCN(C(=S)SCC(=O)NC(=O)c2ccccc2)CC1`, the growth in the assay with DU-145 prostate is 107%; in the assay on K-562 leukemia it was 97.1%; with MALME-3M melanoma, 95.5%; in the assay with MDA-MB-231 breast, 117%; in the assay on RXF 393 renal it was 136%; with SF-268 CNS it was 100%. Further, the growth was 105% with SF-295 CNS; 99.2% in the assay on SF-539 CNS; 102% in the assay with UACC-257 melanoma; 109% with M14 melanoma; 109% with HCT-15 colon; 101% in the assay on HT29 colon. For the same compound, the growth with SNB-75 CNS is 96.5%; in the assay with SNB-19 CNS, 111%; in the assay with U251 CNS, 106%; with SK-MEL-5 melanoma, 113%; in the assay on UACC-62 melanoma, 106%; in the assay on LOX IMVI melanoma, 96.9%. Besides, in the assay on SK-MEL-28 melanoma, the growth was 111%.

On to `Cn1cc(-c2csc(-c3cn(CCCN4CCOCC4)c4ccccc34)n2)c2cccnc21`, for which the growth was 97.9% in the assay on DU-145 prostate; 26.2% in the assay with K-562 leukemia; 108% in the assay with MALME-3M melanoma; 76.5% with MDA-MB-231 breast; 65.7% in the assay on RXF 393 renal; 91.7% in the assay with SF-268 CNS. For the same compound, the growth is 79.5% with SF-295 CNS; 89.4% with SF-539 CNS; 89.3% with UACC-257 melanoma; 83.6% with M14 melanoma; 55.5% in the assay on HCT-15 colon; 32.9% in the assay with HT29 colon. Besides, the growth in the assay with SNB-75 CNS was 82.6%; in the assay on SNB-19 CNS, 90.8%; in the assay on U251 CNS, 64.3%; in the assay with PC-3 prostate, 68%; with SK-MEL-5 melanoma, 64.6%; with LOX IMVI melanoma it was 79%. The growth in the assay with SK-MEL-28 melanoma was 88.6%.

As for `COC(=O)c1c2c(c(C)[n+]([O-])c1C)C(=O)C(NCc1ccc(OC)cc1)=CC2=O`, the growth in the assay with DU-145 prostate was 43.9%; in the assay on K-562 leukemia it was 11.4%; in the assay on MALME-3M melanoma, -92.8% (active); in the assay on MDA-MB-231 breast, 5.7% (active); in the assay on RXF 393 renal, 47.3%; in the assay with SF-268 CNS, 22.5%. Also, the growth with SF-295 CNS is 66.6%; in the assay on SF-539 CNS, 10.4%; in the assay on UACC-257 melanoma it was -47.5% (active); in the assay with M14 melanoma, 13.3%; in the assay on HCT-15 colon, 9.67% (active); in the assay with HT29 colon, 9.48% (active). For the same compound, the growth in the assay on SNB-75 CNS was 127%; in the assay on SNB-19 CNS it was 5.27% (active); in the assay on U251 CNS it was -13.9% (active); in the assay on PC-3 prostate it was 4.67% (active); in the assay on SK-MEL-5 melanoma, -53.1% (active); in the assay on LOX IMVI melanoma it was 19%. Moreover, in the assay on SK-MEL-28 melanoma, the growth was 61.9%.
